For 172 sequences, binding signal results are on record in article PMC4242493, “Sequence specificity incompletely defines the genome-wide occupancy of Myc”.

Whole data set: some 33,000 sequences, median “normalized occupancy” near 0.075, cut for the highest 2% near 0.095. This is one part of a sample in which the highest values are shown more often than they occur.

Chain of MaxL homodimer (P61244 whole entry): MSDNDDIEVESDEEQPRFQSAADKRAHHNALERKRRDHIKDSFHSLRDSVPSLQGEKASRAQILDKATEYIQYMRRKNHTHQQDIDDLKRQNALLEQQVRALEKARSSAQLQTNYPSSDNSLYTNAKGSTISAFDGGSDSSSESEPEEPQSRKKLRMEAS

The experiment addresses MaxL homodimer (Homo sapiens, UniProt P61244 1-160). Nature of the experiment: universal protein-binding microarray (PBM); PBS-based mixture, 10 nM His-tagged protein dimer, 2% milk, 200 ng/uL BSA, 50 ng/uL salmon testes DNA, 0.02% TX-100; detection with Alexa 488 anti-His antibody;; high values mean tight binding. The following applies: protein: recombinant; tags: C-terminal His-tag (pET21a); chain copies: 2; dsDNA, one strand shown. The essentials:
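Each 8-mer received a fluorescence intensity from GenePix 4400A scans of Agilent 4 x 44 K 'all 10-mer' universal arrays. Those arrays had been incubated with His-tagged protein dimer at 10 nM, and the bound protein was marked with a fluorophore-conjugated anti-His antibody at 10 ng/μL. Binding occupancy is the intensity scaled to that of the highest-ranked sequence word.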
For the sequence ATGCATGA, the binding signal was determined as 0.0997 normalized occupancy.

As to GTTAACCA, the binding signal was 0.0793 normalized occupancy. As to ATAGTCTG, the binding signal turned out to be 0.0754 normalized occupancy. For the sequence ACGGTGGC, the binding signal amounted to 0.079 normalized occupancy. For the sequence ACTCGTGA, the binding signal amounted to 0.0957 normalized occupancy. GAGAAGGA: the binding signal was 0.0733 normalized occupancy. Take ATGTGCGC: the binding signal stood at 0.0928 normalized occupancy. As for AATTATCG, the binding signal is 0.0772 normalized occupancy.

Take CAGGTGGC: the binding signal worked out at 0.0954 normalized occupancy. The same measure for ACAACGGG: 0.0774 normalized occupancy. As to ACGTGACA, the binding signal came to 0.108 normalized occupancy. For the sequence ATACGCAC, the binding signal was determined as 0.0799 normalized occupancy. For the sequence GGGTGGGA, the binding signal was 0.085 normalized occupancy. Consider CATGCGTC, for which the binding signal came out at 0.113 normalized occupancy. Take AAGCATGA: the binding signal was determined as 0.101 normalized occupancy. Regarding CCTCCATC, the binding signal is 0.0784 normalized occupancy. Regarding ACCATCCT, the binding signal was 0.0757 normalized occupancy. Take AGGTGATA: the binding signal was 0.0839 normalized occupancy.

With CGTGCTGC, the binding signal worked out at 0.09 normalized occupancy. ACCACAGG: the binding signal stood at 0.0732 normalized occupancy.

Take TCCACGCA: the binding signal amounted to 0.0885 normalized occupancy. The same measure for AACCACAA: 0.0762 normalized occupancy. Then GAGCATCA, with 0.0734 normalized occupancy; and ACACATAT, with 0.0874 normalized occupancy. In the case of ACAATAGA, the binding signal was 0.0762 normalized occupancy. Take AACGTCCG: the binding signal was 0.0721 normalized occupancy. Regarding AACGAGGA, the binding signal is 0.088 normalized occupancy. As for CTAGTGGC, the binding signal was 0.0765 normalized occupancy. Take AGATGCAT: the binding signal was 0.0784 normalized occupancy.

For ACGCGCTG, the binding signal stood at 0.077 normalized occupancy. The same measure for AATGTGGG: 0.0907 normalized occupancy. As for CAACCGTC, the binding signal stood at 0.075 normalized occupancy. On to AGGTCACG, for which the binding signal came out at 0.082 normalized occupancy. As to CATCTTCA, the binding signal worked out at 0.0786 normalized occupancy.

As for AATACACG, the binding signal is 0.0912 normalized occupancy. CGCATGTA: the binding signal is 0.105 normalized occupancy. On to CATGCTTC, for which the binding signal turned out to be 0.106 normalized occupancy. Consider CCCAGTTA, for which the binding signal was 0.0735 normalized occupancy. As for CAGCATGA, the binding signal is 0.106 normalized occupancy. Turning to CTGGTCAC, the binding signal turned out to be 0.0773 normalized occupancy. Then CTGCTCTC, with 0.0736 normalized occupancy; and CCATGTTC, with 0.0828 normalized occupancy. ATCGCCAG: the binding signal was found to be 0.0753 normalized occupancy. ACCTCATC: the binding signal turned out to be 0.0736 normalized occupancy. Then CATATGTC, with 0.0943 normalized occupancy; and AAGCGTGG, with 0.121 normalized occupancy; and CTGGCACA, with 0.0744 normalized occupancy.

With CTAACATC, the binding signal was determined as 0.0796 normalized occupancy. Then AAGCAACG, with 0.0753 normalized occupancy. With ACACATGC, the binding signal was 0.137 normalized occupancy. The same measure for ATGGCATG: 0.0968 normalized occupancy; for AAGTGGAA: 0.072 normalized occupancy; for CAGGCACC: 0.0774 normalized occupancy. For the sequence GGCATTTA, the binding signal came to 0.0801 normalized occupancy. Then AATGCTCG, with 0.0783 normalized occupancy. As for CATATGCG, the binding signal is 0.105 normalized occupancy.

Consider CGATTTCA, for which the binding signal stood at 0.072 normalized occupancy. Consider GAGCACAC, for which the binding signal was 0.0956 normalized occupancy.

Take CCCGTGTA: the binding signal was 0.0861 normalized occupancy. In the case of AATGTGTC, the binding signal was found to be 0.095 normalized occupancy. With GTGTGCTA, the binding signal was determined as 0.0884 normalized occupancy. As for AATCATCC, the binding signal was determined as 0.083 normalized occupancy.

In the case of AGGCTACA, the binding signal was 0.0725 normalized occupancy.

On to ACGCTGTG, for which the binding signal worked out at 0.0735 normalized occupancy. CGCCTCTC: the binding signal stood at 0.0756 normalized occupancy. Then AGCCCTTG, with 0.0731 normalized occupancy; and CACGTGAC, with 0.464 normalized occupancy; and ATGTGGTC, with 0.0985 normalized occupancy. As to CCGTGGGA, the binding signal stood at 0.0775 normalized occupancy.

For the sequence AGCGCACG, the binding signal turned out to be 0.0877 normalized occupancy. Then AATGCGGC, with 0.0814 normalized occupancy; and CCACCGAA, with 0.0733 normalized occupancy; and CCATGTAA, with 0.0855 normalized occupancy. In the case of GCTTAGAC, the binding signal is 0.0762 normalized occupancy. Then AGTGCGCC, with 0.0735 normalized occupancy; and GGATGCTA, with 0.0763 normalized occupancy; and GAAACGCC, with 0.0758 normalized occupancy. Regarding CCATGCTC, the binding signal was determined as 0.0989 normalized occupancy.

Turning to CGGCATCC, the binding signal amounted to 0.078 normalized occupancy. For CGCATCCC, the binding signal is 0.0821 normalized occupancy. As to CGGCATGC, the binding signal stood at 0.109 normalized occupancy. As for GCGACAGC, the binding signal was determined as 0.0756 normalized occupancy. Consider AAGGACAC, for which the binding signal was 0.0757 normalized occupancy. Regarding ATGTGTTG, the binding signal stood at 0.0905 normalized occupancy. For CTTTCTGC, the binding signal was 0.0723 normalized occupancy. Consider ATTGGAAC, for which the binding signal worked out at 0.076 normalized occupancy. With AATGCCGC, the binding signal amounted to 0.0765 normalized occupancy. For AACGCTGT, the binding signal was found to be 0.0729 normalized occupancy. With ACGTGACG, the binding signal came to 0.0972 normalized occupancy. The same measure for AAGAGGCA: 0.0761 normalized occupancy. In the case of CACGCACG, the binding signal is 0.096 normalized occupancy. AATGTGCA: the binding signal worked out at 0.0888 normalized occupancy. Then AATCGTGG, with 0.0832 normalized occupancy; and AACGTGAC, with 0.109 normalized occupancy; and CCATGTAC, with 0.086 normalized occupancy. With ACGGCATG, the binding signal turned out to be 0.103 normalized occupancy. For CTCGTGCC, the binding signal amounted to 0.0909 normalized occupancy. As for ACAACACA, the binding signal worked out at 0.0849 normalized occupancy. On to CTAGCTCA, for which the binding signal is 0.0759 normalized occupancy. With GATGCTCA, the binding signal was determined as 0.0734 normalized occupancy. For GCGTGTTA, the binding signal came to 0.101 normalized occupancy. Turning to GTAACACA, the binding signal came to 0.0828 normalized occupancy. Then AACGGTTG, with 0.0768 normalized occupancy. As to ACGTGTCC, the binding signal was 0.0932 normalized occupancy. For the sequence CCGCGTGA, the binding signal was 0.142 normalized occupancy. Regarding CGACCTCG, the binding signal was determined as 0.0723 normalized occupancy.

Regarding AGCATATC, the binding signal came to 0.0822 normalized occupancy. The same measure for AGCCTCTC: 0.0729 normalized occupancy; for CATGCATA: 0.0989 normalized occupancy; for CATGCGAC: 0.109 normalized occupancy. Then ACATGACC, with 0.0952 normalized occupancy.

With CAAGAAAC, the binding signal amounted to 0.0724 normalized occupancy. For the sequence AAACGTTT, the binding signal was 0.0755 normalized occupancy.

For the sequence AGATGAGG, the binding signal is 0.0788 normalized occupancy.

In the case of AACGCTTA, the binding signal is 0.0733 normalized occupancy.

Take CCCCGTTA: the binding signal was 0.0766 normalized occupancy. Then CAGTTATA, with 0.0794 normalized occupancy; and ATGCATTA, with 0.0869 normalized occupancy; and CACGCTAG, with 0.0976 normalized occupancy. For the sequence ACTCATGG, the binding signal worked out at 0.0945 normalized occupancy.

Take ATGCCCGG: the binding signal was determined as 0.0744 normalized occupancy. ATCGCATG: the binding signal turned out to be 0.108 normalized occupancy.

For the sequence GCGTGTGA, the binding signal is 0.0941 normalized occupancy.

As to CACACGAA, the binding signal was found to be 0.0853 normalized occupancy.

Regarding CATGCAGC, the binding signal turned out to be 0.0946 normalized occupancy. Take ATTGATAA: the binding signal was determined as 0.0774 normalized occupancy. Take ACCGGTTA: the binding signal worked out at 0.0751 normalized occupancy. The same measure for ACATTTTC: 0.0796 normalized occupancy; for CGTATGAG: 0.0785 normalized occupancy; for AGGCGAGG: 0.0752 normalized occupancy. Turning to CGAATGCG, the binding signal amounted to 0.0744 normalized occupancy. TGAGAGAA: the binding signal came to 0.0879 normalized occupancy. For GCGCGTTA, the binding signal was 0.0795 normalized occupancy. On to AATGTGCC, for which the binding signal worked out at 0.0816 normalized occupancy.

AAACGTGA: the binding signal came to 0.099 normalized occupancy.

As for CTGTGTGA, the binding signal is 0.0738 normalized occupancy. Turning to GTCGTGCA, the binding signal was found to be 0.0855 normalized occupancy.

On to CCGTGTAG, for which the binding signal is 0.0808 normalized occupancy. Then GAGTCAGC, with 0.0763 normalized occupancy; and ACTTGGTA, with 0.0735 normalized occupancy; and AGCCATGC, with 0.0996 normalized occupancy. For the sequence ACAGCATA, the binding signal worked out at 0.0896 normalized occupancy.

Regarding AATCTAAA, the binding signal turned out to be 0.0727 normalized occupancy.

Consider AAGTGGAT, for which the binding signal stood at 0.0727 normalized occupancy. In the case of CTCACTTC, the binding signal was 0.0734 normalized occupancy. The same measure for CTCGATAC: 0.0749 normalized occupancy; for ACGCGCGT: 0.0896 normalized occupancy.

CCATGCTA: the binding signal was determined as 0.0945 normalized occupancy. As to CACGACAC, the binding signal stood at 0.0789 normalized occupancy. Consider AATATGAC, for which the binding signal amounted to 0.0855 normalized occupancy. Turning to ACTTTGAA, the binding signal is 0.0759 normalized occupancy. Consider ACATACAG, for which the binding signal is 0.0868 normalized occupancy.

AAGTGATC: the binding signal was 0.0794 normalized occupancy. CCATGCAA: the binding signal came to 0.0895 normalized occupancy. For the sequence ATGTGATG, the binding signal is 0.0968 normalized occupancy. As to ACCGTGCA, the binding signal was determined as 0.0786 normalized occupancy.

Regarding AGAACGCG, the binding signal amounted to 0.0788 normalized occupancy. Regarding AGGCGTTC, the binding signal turned out to be 0.0755 normalized occupancy. Consider CGCCATGA, for which the binding signal is 0.0842 normalized occupancy. On to AAGGTGAC, for which the binding signal was 0.0729 normalized occupancy. As for GGGGGCAC, the binding signal amounted to 0.0775 normalized occupancy. As for AACAATAC, the binding signal worked out at 0.076 normalized occupancy.

On to GTTGTTTA, for which the binding signal is 0.0784 normalized occupancy. Turning to GTCCACAA, the binding signal was found to be 0.0768 normalized occupancy. As to AGATGGAA, the binding signal was found to be 0.0827 normalized occupancy. For the sequence CTACACGC, the binding signal stood at 0.0967 normalized occupancy. Consider ACTTTGTC, for which the binding signal turned out to be 0.0738 normalized occupancy.

For the sequence AAGGGGAC, the binding signal is 0.0746 normalized occupancy. AAGCATCT: the binding signal is 0.0778 normalized occupancy. On to ATGGCATC, for which the binding signal was found to be 0.0919 normalized occupancy. Regarding CACGCGTC, the binding signal amounted to 0.119 normalized occupancy. With CCCCATGC, the binding signal was 0.107 normalized occupancy.
